Screening results from PubChem BioAssay.
Hits are enriched below; roughly 4% of the tested compounds scored in any of these assays.
TRHR PAM – TRH receptor (human) allosteric enhancement; AID 493056; enhancement, % at 2 µM; P34981; TRHR cells, fluo-8 calcium fluorescence, EC20 TRH enhancement; 0.66% of 360,000 active; in the data active means enhancement above about 30%
Target sequence (P34981 whole entry, looked up): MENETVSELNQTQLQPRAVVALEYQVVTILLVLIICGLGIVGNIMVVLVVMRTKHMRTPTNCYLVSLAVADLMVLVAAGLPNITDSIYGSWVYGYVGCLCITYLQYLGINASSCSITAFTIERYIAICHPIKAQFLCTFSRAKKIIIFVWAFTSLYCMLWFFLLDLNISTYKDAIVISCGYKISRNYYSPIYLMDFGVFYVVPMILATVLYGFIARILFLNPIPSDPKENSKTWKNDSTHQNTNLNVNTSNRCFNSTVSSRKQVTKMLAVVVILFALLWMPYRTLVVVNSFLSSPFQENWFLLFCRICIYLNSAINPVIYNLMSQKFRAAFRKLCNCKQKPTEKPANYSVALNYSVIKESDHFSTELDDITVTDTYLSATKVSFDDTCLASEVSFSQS
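TRHR-expressing cells loaded with fluo-8 calcium dye were read kinetically (ex 480/em 530) during compound addition, then stimulated with an EC20 of TRH (10 nM final). Enhancement of the Gq-mediated intracellular calcium response was scored.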
D1 agonist – human D1 receptor agonism; HEK293 T-REx D1 cells, calcium flux, agonist mode; activation, % at 2 µM; 1% of 360,000 active; AID 504660
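Tetracycline-induced HEK293 TREx D1 cells, force-coupled to calcium signalling, were dye-loaded with a no-wash calcium kit. Compound was pin-added after a 10 s baseline. Fluorescence was read kinetically at 1 cycle/s for 180 s, with calcium rises flagged as agonism.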
Glioma ERSR ind – inducers of ER stress response in human glioma cells; U87-MG GRP78 promoter luciferase reporter, 16 h; Potency, µM, most hits filed as activators; 0.02% of 420,000 active; AID 602332; active means well fitted activation curve with a large enough effect; further: series mostly up to about 76 µM; nearly all actives have a fitted effect of over 35% in size
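ERSR induction read as luciferase luminescence (Bright-Glo, 10 min at room temperature) in stably transfected human U87-MG glioma cells exposed to compounds for 16 h, using GRP78 as sensor.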
D1 antagonist – human D1 dopamine receptor antagonism | 3.2% of 360,000 active | HEK293 TREx D1 cells, calcium flux, dopamine EC80; hits give low values | P21728 | activity change, negative = inhibition, % at 10 µM | AID 504652; in the data active means activity change below about -30%
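Compound effects on dopamine-evoked calcium signalling were measured in tetracycline-induced HEK293 Trex D1 cells. Dopamine at EC80 followed a 180 s compound pre-read, and fluorescence was tracked kinetically for 180 s more.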
D1 PAM – enhances dopamine response at the human D1 receptor; HEK293 TREx D1 cells, calcium flux, dopamine EC20 potentiation; potentiation, % at 10 µM; 0.036% of 360,000 active; AID 504651; in the data active means potentiation above about 30%
TRHR agonist – activates the human TRH receptor. P34981. TRHR cells, calcium flux fluo-8, FDSS agonist mode. activation, % at 2 µM. 0.18% of 360,000 active
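In this calcium-flux screen, cells bearing human TRHR are dye-loaded with fluo-8, baselined for 10 cycles, then exposed to library compounds; positive kinetic calcium responses during the agonist phase mark hits, with TRH as control.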
Each line names hits and unclear results; the compound was inactive in the other large screens; ! = not confirmed by another sample. Unless noted, no stated cut-off is given here; in the data, active means activation above about 30%; inactive means the rest.

CCCn1c(N)c(N(CCOC)C(=O)c2ccccc2)c(=O)[nH]c1=O	D1 antagonist -36
COc1ccc(/C=C(\C#N)C(=O)NCCc2ccccc2)cc1OCc1ccccc1	D1 agonist 33
COc1cc(-c2noc(-c3cccs3)n2)cc(OC)c1OC	none
Cc1[nH]cnc1CSCCN	none
O=C1N(Cc2cccc(Cl)c2)C[C@@H]2C[C@@H](c3ccc4nonc4c3)N3CCC[C@@]123	D1 antagonist -36
Cc1ccc2[nH]c(=O)c3cc(C(=O)NC4CCC(C)CC4)sc3c2c1 (configuration not stated)	D1 antagonist -43
CCOCCCNC(=O)CCc1nnc2ccc(N3CCN(c4cccc(OC)c4)CC3)nn12	none
COc1ccc(NCc2cc3cc4c(cc3n(CC(=O)Nc3cccc(F)c3)c2=O)OCO4)cc1	D1 agonist 153
COc1ccc(-c2cn3c(C)c(C(=O)N4CCc5ccccc5C4)sc3n2)cc1	D1 antagonist -31
COc1ccc(NC(=O)CCCn2nc(C)c3c(C)n(-c4ccccc4)nc3c2=O)cc1OC	D1 antagonist -52.6
COC(=O)c1c(NC(=O)c2nc(SC)ncc2Cl)sc2c1CCCC2	none
O=C(O)CN1C(=O)NC2NC(=O)NC21 (configuration not stated)	none
Cc1cc2c(cc1S(=O)(=O)N(C)CC(=O)Nc1ccc(C#N)cc1)OCC(=O)N2	D1 antagonist -54.9
COc1cc(C(=O)NCCCN2CCCC2=O)ccc1OCc1ccc(Cl)cc1Cl	D1 agonist 38.3
COC(=O)C(NS(=O)(=O)c1ccc(C)cc1)c1ccccc1 (configuration not stated)	none
O=C(c1cccc(Cl)c1)c1nn(-c2ccccc2)c(=O)cc1C(F)(F)F	none
CCN(CC)c1ccc(/C=C(\C#N)C(=O)NCc2ccco2)cc1	D1 agonist 47.9 (no result: Glioma ERSR ind)
CC(C)(C)NC(=O)C1(C)CCC(=O)N1C1CCN(Cc2ccccc2)CC1 (configuration not stated)	none (no result: TRHR PAM, D1 agonist, D1 antagonist, D1 PAM, TRHR agonist)
Cc1cc(NC(=O)/C=C/c2ccc(F)cc2)n(-c2nc3ccccc3[nH]2)n1	D1 antagonist -36
CC(NC(=O)Nc1cccc(Cl)c1)C(c1cccs1)N1CCCC1 (configuration not stated)	D1 agonist 113
CN(C)C(=O)c1cc(CNCc2ccc(C(F)(F)F)cc2)cc(NC(=O)c2ccccn2)c1	none (no result: TRHR PAM, D1 agonist, D1 antagonist, D1 PAM, TRHR agonist)
COc1ccc(CCCc2nnc(SCC(=O)Nc3cccc(C)c3)o2)cc1	D1 agonist 46.5!, D1 antagonist -42.9!
O=C(NC1CCN(Cc2ccccc2)C1)c1cc(S(=O)(=O)N2CCOCC2)ccc1Cl (configuration not stated)	D1 antagonist -30
COc1ccccc1NC(=O)Cc1ccc(-c2ccccc2)cc1	D1 antagonist -39
Cc1ccc2c(C)nc(NC3=NCN(CCc4ccccc4)CN3)nc2c1	D1 antagonist -43 (no result: Glioma ERSR ind)
Cc1ccc(-n2[nH]c(C)c(/C=N/NC(=O)c3ccc([N+](=O)[O-])cc3)c2=O)c(C)c1	TRHR PAM 50 (no result: Glioma ERSR ind)
C/C(=N\NC(=O)c1cc(C)nc2ccccc12)c1cccs1	none
COc1ccc(CNC(C)C2COc3ccccc3O2)c(OC)c1 (configuration not stated)	none
O=C(Nc1ccc(S(=O)(=O)N2CCCCC2)cc1)C1CC(=O)N(Cc2ccccc2)C1 (configuration not stated)	none
Cc1ccc(-c2nnc(SCC#N)n2N)cc1	D1 antagonist -32.9
CC1CCN(c2ccc3nnc(CCC(=O)Nc4ccc(F)c(F)c4)n3n2)CC1	D1 antagonist -30
CC(C)c1ccc(CN(C)C(=O)c2ccc(S(=O)(=O)NCc3ccco3)cc2)cc1	D1 antagonist -30
Cc1ccc(S(=O)(=O)Nc2ccccc2C(=O)Nc2nc(-c3ccc(F)cc3)cs2)cc1	D1 antagonist -64.8
CCCN(CCC)CCCNC(=O)C1CCCN(Cc2nc(-c3ccc(Cl)cc3)oc2C)C1 (configuration not stated)	none
CCOC(=O)Cc1csc(NC(=O)NC2(C(F)(F)F)Oc3cc(Cl)c(Cl)cc3O2)n1	D1 agonist 35
COCCCn1c(=N)c(C(=O)NC2CCCC2)cc2c(=O)n3cc(C)ccc3nc21	D1 agonist 85.6
CSC(=NCc1ccco1)NC#N	D1 antagonist -34
Cc1ccc(-c2noc(CCC(=O)NCCCN3CCN(c4cccc(Cl)c4)CC3)n2)cc1	D1 agonist 82.3, D1 antagonist -73.0
CCCCCN(C(=O)CCC(=O)OCC(=O)N(CC)C1CCCCC1)c1c(N)n(CCCC)c(=O)[nH]c1=O	none
CCOC(=O)C1CCCN(C(=S)Nc2ccc(S(=O)(=O)N3CCOCC3)cc2)C1 (configuration not stated)	none (no result: TRHR PAM, D1 agonist, D1 antagonist, D1 PAM, TRHR agonist)
Cc1nn(C)c(C)c1N1C(=O)c2cccc3c(Br)ccc(c23)C1=O	none
Cc1ccc(CNC(=O)CCS(=O)(=O)c2ccc3c(c2)NC(=O)CO3)cc1	none
CN=c1scc(-c2ccccc2F)n1/N=C/c1ccc[nH]1	none
O=C(NC(=O)c1ccccc1O)c1ccc(C(F)(F)F)cc1	D1 agonist 37
O=C(COc1ccc(Cl)cc1)N1CCN(C(=O)c2cccs2)CC1	D1 antagonist -61
O=[N+]([O-])c1cccnc1N1CCOCC1	none
CSc1cccc(NC(=O)CCNC(=O)c2ccco2)c1	none
COc1ccccc1-c1cc(NCc2cccnc2)ncn1	none (no result: TRHR PAM, D1 agonist, D1 antagonist, D1 PAM, TRHR agonist)
COc1ccccc1-c1nnc(SCC(=O)c2c(N)n(C3CC3)c(=O)[nH]c2=O)n1C	none
O=C(NCc1nc2ccccc2[nH]1)c1cccc(S(=O)(=O)N2CCCC2)c1	none
Cc1cccc(NC(=O)c2cccc(N3C(=O)C4CCC(C)CC4C3=O)c2)c1C (configuration not stated)	D1 antagonist -49.3
Cc1ccc(NC(=O)CN(C)S(=O)(=O)c2cccc3nsnc23)cc1	none
CCN1CCN(c2ncc3c(n2)CCN(Cc2ccc(OC(C)C)cc2)C3)CC1	D1 antagonist -40
O=C(NCCOC(=O)c1ccncc1)c1ccccc1	none
COCc1cc(C)nc(SCc2ccc([N+](=O)[O-])cc2)c1C#N	D1 PAM 44.4
COc1ccccc1C(=O)NNC1=C(C(=O)C(F)(F)F)CCC1	none
N#Cc1ccc(S(=O)(=O)NC[C@H]2O[C@@H](n3cnc4c(N)ncnc43)[C@H](O)[C@@H]2O)cc1	none (no result: TRHR PAM, D1 agonist, D1 antagonist, D1 PAM, TRHR agonist)
C/C(=C\c1ccccc1)CN1CCN(c2ccccc2)CC1	D1 antagonist -38
CN(c1ccccc1)S(=O)(=O)c1cccc(NC(=O)CSc2n[nH]c(N)n2)c1	D1 antagonist -45
O=C(Nc1cccc(F)c1)Nc1cnccn1	D1 antagonist -31
O=C(CN1CCN(S(=O)(=O)c2ccc(Cl)cc2)CC1)Nc1ccc2c(c1)CCC2	none
Cc1cccc(-n2nnnc2S(C)(=O)=O)c1	D1 antagonist -51
